Results published in article PMC8159961, “Exploring protein hotspots by optimized fragment pharmacophores” (Nature Communications, 2021).

Molecular target: histone methyltransferase SET domain containing 2 (SETD2) (Homo sapiens, UniProt Q9BYW2)
Assay: primary screen, binary call; higher = more effect of the substance; call rule not given here
Description: The Chemiluminescence assay evaluates SETD2 specific tri -methylation activity towards histone H3K36. The kit consist s of recombinant SETD2, S-adenosylmethionine and a specific H3K36me3 antibody and was performed according to the manufacturer’s protocol (Catalo g- No. 52060, https://bpsbioscience.com/setd2 -chemiluminescent-assay-kit-52060). Values were blank corrected and normalized . Enzymatic activities were calculated relative to the positive control of the kit (full enzymatic activity) and to the known SET doma in inhibitor Sinefungin28 used as negative control (complete enzymatic activity inhibition). Compounds used were diluted in DMSO.

Sequence of histone methyltransferase SET domain containing 2 (SETD2) (Q9BYW2 whole entry, looked up, the tested form may be a part): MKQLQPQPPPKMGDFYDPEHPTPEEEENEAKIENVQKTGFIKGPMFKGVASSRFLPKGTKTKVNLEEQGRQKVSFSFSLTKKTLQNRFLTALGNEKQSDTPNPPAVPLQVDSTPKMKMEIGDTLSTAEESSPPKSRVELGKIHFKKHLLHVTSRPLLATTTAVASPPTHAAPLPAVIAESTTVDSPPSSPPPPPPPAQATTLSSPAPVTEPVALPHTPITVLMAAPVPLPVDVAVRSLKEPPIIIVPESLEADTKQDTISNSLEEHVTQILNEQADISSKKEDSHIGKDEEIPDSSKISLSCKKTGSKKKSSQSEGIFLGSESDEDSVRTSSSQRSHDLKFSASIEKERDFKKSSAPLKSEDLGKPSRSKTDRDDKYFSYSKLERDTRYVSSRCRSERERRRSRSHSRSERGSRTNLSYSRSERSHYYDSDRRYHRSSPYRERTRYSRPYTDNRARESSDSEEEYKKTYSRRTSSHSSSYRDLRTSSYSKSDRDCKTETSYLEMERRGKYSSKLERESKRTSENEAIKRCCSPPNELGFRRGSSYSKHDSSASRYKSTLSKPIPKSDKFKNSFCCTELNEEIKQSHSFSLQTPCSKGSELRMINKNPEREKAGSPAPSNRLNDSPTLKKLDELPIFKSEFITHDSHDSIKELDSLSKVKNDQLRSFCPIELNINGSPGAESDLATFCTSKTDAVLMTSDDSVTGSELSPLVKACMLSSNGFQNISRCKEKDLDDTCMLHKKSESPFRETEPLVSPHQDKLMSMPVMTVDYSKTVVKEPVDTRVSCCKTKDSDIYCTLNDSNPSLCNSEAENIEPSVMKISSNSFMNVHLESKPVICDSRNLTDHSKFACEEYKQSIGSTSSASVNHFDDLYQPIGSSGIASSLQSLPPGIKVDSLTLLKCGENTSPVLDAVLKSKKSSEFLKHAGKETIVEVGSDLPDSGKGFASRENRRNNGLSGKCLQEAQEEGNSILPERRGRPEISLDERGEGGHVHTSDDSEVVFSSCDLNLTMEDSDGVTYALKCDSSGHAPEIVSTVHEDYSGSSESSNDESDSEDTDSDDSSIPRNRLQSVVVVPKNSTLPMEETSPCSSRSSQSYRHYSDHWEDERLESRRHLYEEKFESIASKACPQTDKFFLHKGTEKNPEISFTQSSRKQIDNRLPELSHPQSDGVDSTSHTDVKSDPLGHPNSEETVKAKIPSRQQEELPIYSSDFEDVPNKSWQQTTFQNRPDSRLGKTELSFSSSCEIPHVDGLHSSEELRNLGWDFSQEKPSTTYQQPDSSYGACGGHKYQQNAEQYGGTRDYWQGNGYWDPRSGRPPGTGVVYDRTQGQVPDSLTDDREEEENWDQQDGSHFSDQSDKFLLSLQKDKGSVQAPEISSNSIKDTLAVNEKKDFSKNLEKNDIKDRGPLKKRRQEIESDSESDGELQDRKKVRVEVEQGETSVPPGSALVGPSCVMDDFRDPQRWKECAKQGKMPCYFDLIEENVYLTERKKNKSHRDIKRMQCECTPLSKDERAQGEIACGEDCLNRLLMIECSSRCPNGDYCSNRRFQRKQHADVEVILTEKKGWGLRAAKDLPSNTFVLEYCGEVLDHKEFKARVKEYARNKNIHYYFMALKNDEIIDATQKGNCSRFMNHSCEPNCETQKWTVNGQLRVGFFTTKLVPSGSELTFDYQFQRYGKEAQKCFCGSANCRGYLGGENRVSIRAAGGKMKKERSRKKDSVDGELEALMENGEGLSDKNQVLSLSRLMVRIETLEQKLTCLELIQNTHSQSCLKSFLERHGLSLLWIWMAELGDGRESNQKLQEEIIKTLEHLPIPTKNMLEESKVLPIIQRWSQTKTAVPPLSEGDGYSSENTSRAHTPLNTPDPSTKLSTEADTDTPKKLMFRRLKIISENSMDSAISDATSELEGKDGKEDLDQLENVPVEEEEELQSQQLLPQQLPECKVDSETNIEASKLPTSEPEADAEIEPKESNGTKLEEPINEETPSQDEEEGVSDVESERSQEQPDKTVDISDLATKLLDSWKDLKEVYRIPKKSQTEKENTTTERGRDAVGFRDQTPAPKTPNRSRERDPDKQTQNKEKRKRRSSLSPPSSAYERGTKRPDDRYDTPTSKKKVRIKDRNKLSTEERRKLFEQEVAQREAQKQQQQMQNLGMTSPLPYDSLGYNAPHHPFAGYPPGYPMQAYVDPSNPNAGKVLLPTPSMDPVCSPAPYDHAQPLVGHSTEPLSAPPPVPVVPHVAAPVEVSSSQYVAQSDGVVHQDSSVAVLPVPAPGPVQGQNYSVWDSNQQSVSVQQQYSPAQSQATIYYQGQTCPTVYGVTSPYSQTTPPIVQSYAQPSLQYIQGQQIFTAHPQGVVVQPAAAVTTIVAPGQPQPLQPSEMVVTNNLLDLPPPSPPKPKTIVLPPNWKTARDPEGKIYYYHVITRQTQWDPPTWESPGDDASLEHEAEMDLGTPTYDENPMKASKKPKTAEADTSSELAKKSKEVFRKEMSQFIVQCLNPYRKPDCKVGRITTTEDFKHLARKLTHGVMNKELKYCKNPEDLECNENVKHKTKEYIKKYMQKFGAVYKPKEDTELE

SETD2, active:
CC1CCc2sc(C(=O)O)cc2C1 (centres unmarked) 1

SETD2, inactive:
Cc1cc(-c2ccccc2)n[nH]1 0
COc1ccccc1N1CCNCC1 0
O=C(NC1CC1)c1ccccc1O 0
O=C(CN1CCCC1)c1ccccc1Cl 0
O=C1CC(CSc2ccc(Cl)cc2)=NN1 0
CS(=O)(=O)c1ccc(N2CCNCC2)cc1 0
O=C1CCCc2occc21 0
O=C(Nc1ccccc1)C1CC1 0
O=C(O)CC1CCC(=O)N1 (centres unmarked) 0
COc1ccccc1CC1CCNCC1.Cl 0
